Shown is part of a subset that was picked to be rich in hits.
AMPAR-TARP mod – modulates AMPAR-stargazin complexes. O88602+P19491. HEK293 GluA2+stargazin, membrane potential dye (FDSS), glutamate EC50; hits were called plate by plate, in both directions. calls only at 30 µM. 40,000 tested, 3.5% active;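 active = any of four per-well response measures lying three or more SD from its plate-wide compound average, in either direction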
GIRK2 act – Activators of human GIRK2-containing channels; P48051; 34,000 tested, under 10 active; activation (% efficacy), % for hits at 37.5 µM; AID 1259324; HEK293 GIRK2/NPY4 cells, thallium flux fluorescence;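 active = primary screen hit, no activity in plain HEK293 cells, and in GIRK2-only cells above 5% efficacy rising with concentration; inactive = the rest, including fluorescent compounds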;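 also: efficacy is normalized control-subtracted fluorescence 15 s after thallium addition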
Target sequence (P48051 whole entry, looked up): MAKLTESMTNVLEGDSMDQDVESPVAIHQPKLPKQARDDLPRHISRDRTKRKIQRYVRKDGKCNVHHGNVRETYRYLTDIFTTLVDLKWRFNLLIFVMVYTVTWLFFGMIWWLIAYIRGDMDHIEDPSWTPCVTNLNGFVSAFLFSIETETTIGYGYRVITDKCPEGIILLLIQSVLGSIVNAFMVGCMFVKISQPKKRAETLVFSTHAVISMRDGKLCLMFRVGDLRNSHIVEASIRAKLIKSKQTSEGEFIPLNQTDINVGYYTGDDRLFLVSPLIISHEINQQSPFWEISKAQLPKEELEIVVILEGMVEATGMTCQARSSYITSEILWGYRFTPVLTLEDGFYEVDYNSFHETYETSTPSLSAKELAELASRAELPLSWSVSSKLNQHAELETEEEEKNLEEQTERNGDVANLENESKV
Large screens that a line does not name were inactive.

CC(CCc1ccccc1)NC(=O)Cc1csc(Nc2ccccc2)n1 (stereo not drawn)	AMPAR-TARP mod active
COc1ccc(C(=O)Nc2nnc(-c3ccc(Br)s3)o2)cc1OC	AMPAR-TARP mod active
O=C(Cc1csc(SCC(=O)c2ccc3c(c2)OCO3)n1)NCCC1=CCCCC1	none (no result: AMPAR-TARP mod)
Cn1nc(CNC(=O)c2cccc(C#N)c2)c2ccccc2c1=O	AMPAR-TARP mod active
O=C(NCC(c1cccc2ccccc12)N1CCOCC1)c1ccc(Br)o1 (stereo not drawn)	AMPAR-TARP mod active
N#Cc1ccc(Cl)cc1NC(=O)C(=O)NCc1ccc(OCc2ccccc2)cc1	none
CN(C)C(CNC(=O)c1ccc(Cl)c(Cl)c1)c1cn(C)c2ccccc12 (stereo not drawn)	none (no result: AMPAR-TARP mod)
N#Cc1nc(-c2ccc(S(=O)(=O)N3CCCCCC3)cc2)oc1N1CCC(C(N)=O)CC1	none
O=C(NCC(F)(F)F)C1CCN(C(=O)CSCc2ccccc2)CC1	none (no result: AMPAR-TARP mod)
Cc1ccc(Cl)cc1NC(=O)Cn1c(=O)n(C2CC2)c(=O)c2nscc21	AMPAR-TARP mod active
O=S(=O)(NCCCN1CCOCC1)c1cccc2cnccc12	none
Cc1cc(NC(=O)C(=O)NCC(c2ccccc2)N(C)C)c2ccccc2n1 (stereo not drawn)	none
Cc1ccc(S(=O)(=O)NC2CC(C)(C)NC(C)(C)C2)cc1	none (no result: GIRK2 act)
COCCCn1c(N)c(S(=O)(=O)c2cc(C)ccc2C)c2nc3ccccc3nc21	none
CCOc1cccc2sc(NC(=O)c3c(C)cnn3C)nc12	none (no result: AMPAR-TARP mod)
Cc1cccc(NC(=O)CN2CCN(c3nccn3-c3ccccc3F)CC2)c1C	none
C=CCn1c(SCC(=O)NCC2CCCO2)nc2scc(-c3ccc(Cl)cc3)c2c1=O (stereo not drawn)	none
Cc1ccnc(NS(=O)(=O)c2ccc(NC(=O)c3nc(-c4cnccn4)no3)cc2)n1	none
COc1ccccc1CNC(=O)C1CCN(c2ccc(-c3ccc(F)cc3)nn2)CC1	none
CCOc1ccc2nc(SCC(=O)N3c4ccccc4C(C)=CC3(C)C)sc2c1	none (no result: GIRK2 act)
Cc1ccc(C(=O)N2CCCc3ccccc32)cc1S(=O)(=O)N1CCOCC1	AMPAR-TARP mod active (no result: GIRK2 act)
COc1ccc(OC)c2sc(N(CC3CCCO3)C(=O)c3cc(C)no3)nc12 (stereo not drawn)	none
COc1ccc(C(=O)Nc2sc3c(c2-c2nc4ccccc4s2)CCN(C(C)C)C3)cc1OC	AMPAR-TARP mod active (no result: GIRK2 act)
O=C(CSc1nc(=O)n(Cc2ccco2)c2c1CCC2)NC1CCCCC1	none
COc1ccccc1CCNC(=O)c1cnn2c(C(F)F)cc(C)nc12	AMPAR-TARP mod active (no result: GIRK2 act)
Cc1ccc(Cl)cc1N1CCN(C(=O)c2cc3ccccc3oc2=O)CC1	none
Cc1nc(NC(=O)c2ccc(S(=O)(=O)N(C)Cc3ccccc3)cc2)sc1C	none
O=C(Cc1ccc(F)cc1)NNC(=O)c1cccn(Cc2ccc(Cl)c(Cl)c2)c1=O	none
Cc1csc(NC(=O)c2ccc(S(=O)(=O)Nc3ccc(OC(F)(F)F)cc3)o2)n1	AMPAR-TARP mod active
Cc1cc(Br)ccc1OCC(=O)Nc1ccc(S(N)(=O)=O)cc1	none
CC(C)C(=O)Nc1ccc(SCC(=O)Nc2ccc(Cl)c(Cl)c2)nn1	none
O=C(CS(=O)(=O)Cc1ccccc1)Nc1nc(-c2cc([N+](=O)[O-])cs2)cs1	none
Cc1ccccc1-c1ccc(N2CCC(C(=O)Nc3ccc4c(c3)OCO4)CC2)nn1	none
O=C(NCC1(O)CCc2ccccc21)c1ccc(Cl)cc1 (stereo not drawn)	none (no result: AMPAR-TARP mod)
NC(=O)c1cccc(NC(=O)c2ccoc2)c1	none
O=C(Cc1c[nH]c2ccccc12)N1CCN(c2ccc(N3CCCC3)nn2)CC1	AMPAR-TARP mod active
O=S(=O)(c1ccc(Oc2ccccc2Cl)cc1)N1CCCC1	AMPAR-TARP mod active (no result: GIRK2 act)
Cn1c(=O)c2c(ncn2CC(=O)NCc2ccccc2)n(C)c1=O	AMPAR-TARP mod active (no result: GIRK2 act)
CCCc1ccc(S(=O)(=O)NCC2CCN(Cc3ccco3)CC2)cc1	AMPAR-TARP mod active
Cc1ccc(CN2C(=O)CC(N3CCOCC3)C2=O)cc1 (stereo not drawn)	none
COc1cccc(N2C(=O)N(c3cccc([N+](=O)[O-])c3)C3CS(=O)(=O)CC32)c1 (stereo not drawn)	none
COc1cc(/C=C/C(=O)c2cc(Br)ccc2O)cc(OC)c1OC	none (no result: GIRK2 act)
COc1ccc(-c2ccc3c(N)c(-c4ccc(C#N)cc4)sc3n2)cc1	AMPAR-TARP mod active
Cc1ccc(-c2csc(NC(=O)c3ccc(S(=O)(=O)C(C)C)cc3)n2)cc1	none (no result: GIRK2 act)
CN1C(=O)c2ccc(NC(=O)c3ccno3)cc2C1=O	AMPAR-TARP mod active (no result: GIRK2 act)
COc1ccc(S(=O)(=O)N2CCCCC2CC(=O)NC2CCCCCC2)cc1 (stereo not drawn)	AMPAR-TARP mod active (no result: GIRK2 act)
CCC(=O)Nc1ccc(Cl)c(NC(=O)c2cccc(F)c2)c1	none (no result: GIRK2 act)
Cc1ccc(OCc2ccc(C(=O)Nc3ccccc3)o2)cc1	none (no result: GIRK2 act)
CC(=O)Nc1cccc(NC(=O)CSc2nc(=O)n(N3CCN(C)CC3)c3c2CCCC3)c1	none (no result: GIRK2 act)

Screening data (PubChem BioAssay)
